Measured values from PubChem BioAssay AID1554 (Broad Institute, 2009).
Values joined by “and” are separate entries in the source; they are usually repeats but may differ in a detail not shown here. Equal entries are not always repeated. Hit rate of the full screen: of about 300,000 compounds, about 520 (0.17%) were called active. No stated cut-off is given here; in the data, active means inhibition above about 50%; inconclusive means no clear call, values can overlap the other calls; inactive means below that. Shown is part of a subset that was picked to be rich in actives.

Assay: PubChem AID 1554
Conditions: BJeLR (HRASV12) viability, CellTiter-Glo ATP luminescence, 48 h; stronger effect = higher value; concentration not given here

Q: Which inhibition does the source give for `COC(=O)c1c(NC(=O)c2ccccc2F)sc2c1C(C(=O)OC)CC2` (configuration not stated) here?
A: Its inhibition is -1.69% (inactive).

Q: For `C/C(=N/NC(=O)CN1CCN(S(=O)(=O)c2ccc(Br)cc2)CC1)c1ccncc1`, which inhibition is on record?
A: Its inhibition is 4.03% (inactive).

Q: For `COc1ccccc1NC(=O)c1cc(N2C(=O)C3C4CCC(C4)C3C2=O)ccc1Cl` (configuration not stated), which inhibition is on record?
A: The inhibition was -10.4% (inactive).

Q: For `Cc1cc(C)c(NC(=O)CN2CCCCCC2)c(C)c1`, which inhibition is on record?
A: Its inhibition is -2.78% (inactive).

Q: For `Cc1ccc(Cn2cc(C(=O)NN)c(=O)c3ccc(F)cc32)cc1`, which inhibition is on record?
A: Its inhibition is -4.45% (inactive).

Q: With `COc1ccc(CCNC(=O)COC(=O)Cc2cc(OC)c(OC)c(OC)c2)cc1` as the molecule, how does the inhibition read?
A: The inhibition was 0.941% (inactive).

Q: For `Cc1cc([N+](=O)[O-])nn1Cc1ccc(F)cc1`, which inhibition is on record?
A: The inhibition was 7.4% (inactive).

Q: With `O=C(/C=C/c1ccc([N+](=O)[O-])o1)NNC(=O)c1ccc(F)cc1` as the molecule, how does the inhibition read?
A: The inhibition was 60.3% (active).

Q: With `Cc1ccc2cc(C#N)c(NCCNC(=S)NCCCN3CCOCC3)nc2c1` as the molecule, how does the inhibition read?
A: The inhibition was 4.4% (inactive).

Q: With `O=C(NCc1ccc2c(c1)OCO2)c1sccc1Br` as the molecule, how does the inhibition read?
A: The inhibition was -9.24% (inactive).

Q: For `O=C(NNc1c2ccccc2nc2ccccc12)c1cc2ccccc2cc1O`, which inhibition is on record?
A: The inhibition was 11.9% (inactive).

Q: For `CC(NC(=O)CC1SC(N)=NC1=O)c1ccccc1` (configuration not stated), which inhibition is on record?
A: Its inhibition is 4.16% (inactive).

Q: For `CCOC(=O)c1c(C)[nH]c(C)c1S(=O)(=O)N(C)CC(=O)Nc1ccccc1C`, which inhibition is on record?
A: The inhibition was 1.31% (inactive).

Q: For `Cc1cccc(-n2ncc(C#N)c2-n2cccc2)c1`, which inhibition is on record?
A: The inhibition was -4.28% (inactive).

Q: Which inhibition does the source give for `CCc1ccc(-c2nn(-c3ccccc3)cc2CSC(=N)N)cc1` here?
A: Its inhibition is 103% (active).

Q: Which inhibition does the source give for `COc1cc2c(C(=O)N(C)c3cc(Cl)ccc3OC)cn(C)c(=O)c2cc1OC` here?
A: Its inhibition is -4.19% (inactive).

Q: For `Cn1cc(CNC(=O)c2ccc(OC3CCN(Cc4ccccn4)CC3)cc2)cn1`, which inhibition is on record?
A: The inhibition was 2.21% (inactive).

Q: Which inhibition does the source give for `CCCOc1ccccc1C1CC(=O)Nc2cc3c(cc21)OCO3` (configuration not stated) here?
A: Its inhibition is 21.8% (inactive).

Q: With `O=C(CN1C(=O)c2cccnc2Oc2ccc(Cl)cc21)NCCc1ccccc1` as the molecule, how does the inhibition read?
A: Its inhibition is 2.42% (inactive).

Q: Which inhibition does the source give for `COc1ccc(CNC(=O)CCC(=O)Nc2nnc(C(C)C)s2)cc1` here?
A: Its inhibition is 2.41% (inactive).

Q: With `CCCCCCCCn1c2c(c(=N)c3c1CCC3)CCCC2` as the molecule, how does the inhibition read?
A: The inhibition was 24.6% (inactive).

Q: With `COc1ccccc1N1CCN(C(=O)c2cc(=O)c3cc(C)cc(C)c3o2)CC1` as the molecule, how does the inhibition read?
A: Its inhibition is 58.9% (active).

Q: For `CCC(=C/c1sc2ccc3ccccc3c2[n+]1C)/C=C1\Sc2ccc3ccccc3c2N1C`, which inhibition is on record?
A: The inhibition was 60.9% (active).

Q: For `O=C(/C=C/c1ccco1)Nc1ccc(Oc2ccccc2)cc1`, which inhibition is on record?
A: The inhibition was 66.3% (active).

Q: With `COC(=O)c1ccc(OCC(O)CN(CCO)CC(O)Cn2ccc3ccccc32)cc1` (configuration not stated) as the molecule, how does the inhibition read?
A: The inhibition was 1.45% (inactive).

Q: With `COC(=O)[C@H]1[C@H]2C[C@H]3c4[nH]c5ccccc5c4CCN3C[C@@H]2CC[C@@H]1O` as the molecule, how does the inhibition read?
A: The inhibition was -6.61% (inactive) and 2.06% (inactive).

Q: Which inhibition does the source give for `COc1ccccc1C(=O)NCCn1cc(SCC(=O)NCc2ccco2)c2ccccc21` here?
A: Its inhibition is -1.46% (inactive).

Q: Which inhibition does the source give for `CC(C)(C)c1cc(NC(=O)NN2CCOCC2)nn1-c1c(Cl)cc(Cl)cc1Cl` here?
A: Its inhibition is -1.25% (inactive).

Q: For `Cc1nnc(SCC(=O)N2c3ccccc3C(C)(c3ccc(Cl)cc3)CC2(C)C)s1` (configuration not stated), which inhibition is on record?
A: Its inhibition is 13.1% (inactive).

Q: Which inhibition does the source give for `Cc1ccccc1NC(=O)c1nn(-c2ccc(F)c(F)c2)ccc1=O` here?
A: Its inhibition is -12.5% (inactive).

Q: With `COc1ccc(C(=O)O)cc1S(=O)(=O)NCc1cccnc1` as the molecule, how does the inhibition read?
A: Its inhibition is 4.17% (inactive).

Q: Which inhibition does the source give for `COC(=O)C(C(=O)Nc1cccc(Cl)c1C)C1CCCC1` (configuration not stated) here?
A: The inhibition was -7.59% (inactive).

Q: Which inhibition does the source give for `Cc1c(NC(=O)Nc2cccc([N+](=O)[O-])c2)c(=O)n(-c2ccccc2)n1C` here?
A: The inhibition was 1.78% (inactive).

Q: Which inhibition does the source give for `CCOC(=O)C1=C(c2ccc(OC)cc2)C(=O)c2ccccc2C1=O` here?
A: Its inhibition is 110% (active).

Q: For `Cc1ccc2[nH]c(=O)c(CN3CCCCC3)c(-c3ccccc3)c2c1`, which inhibition is on record?
A: The inhibition was 4.95% (inactive).

Q: For `NS(=O)(=O)c1ccc(CNC(=O)c2cnccn2)cc1`, which inhibition is on record?
A: The inhibition was 4.27% (inactive).

Q: Which inhibition does the source give for `CN(C)/C=C(\C#N)C(=O)c1cccnc1Oc1ccc(F)cc1F` here?
A: Its inhibition is -6.11% (inactive).

Q: For `O=C(CCC(=O)NNc1nc2ccccc2c2nc(-c3ccccc3)nn12)NCCCN1CCCC1=O`, which inhibition is on record?
A: The inhibition was 0.872% (inactive).

Q: Which inhibition does the source give for `COc1ccccc1N1CCN(C(=O)c2cc(=O)c3cc(C)ccc3o2)CC1` here?
A: The inhibition was 8.05% (inactive).

Q: For `COC(=O)CCSc1cc([N+](=O)[O-])cc2c1c(C1OCCS1)nn2-c1ccccc1` (configuration not stated), which inhibition is on record?
A: Its inhibition is 3.81% (inactive).

Q: With `CCc1ccc(OCC2c3cc(OC)c(OC)cc3CCN2C(C)=O)cc1` (configuration not stated) as the molecule, how does the inhibition read?
A: The inhibition was -19.6% (inactive).

Q: With `CCOc1c(N2CCCCC2)c(=O)c1=O` as the molecule, how does the inhibition read?
A: Its inhibition is 5.32% (inactive).

Q: With `N#C/C(=C(\O)C(F)(F)F)c1nnc2n1CCCCC2` as the molecule, how does the inhibition read?
A: Its inhibition is -1.07% (inactive).

Q: Which inhibition does the source give for `Clc1ccc2c(c1)C1=C(C(c3ccncc3)O2)C(c2ccc(Br)cc2)n2ncnc2N1` (configuration not stated) here?
A: Its inhibition is -10% (inactive).

Q: Which inhibition does the source give for `Cc1ccc(S(=O)(=O)n2cccc2CO)cc1` here?
A: Its inhibition is -3.34% (inactive).

Q: Which inhibition does the source give for `COc1ccc(S(=O)(=O)Nc2ccc3c(c2)OCO3)cc1Cl` here?
A: The inhibition was 4.86% (inactive).

Q: For `CN(c1ccccc1)S(=O)(=O)c1cccc(C(=O)NNC(=O)c2ccncc2)c1`, which inhibition is on record?
A: The inhibition was -13.6% (inactive).
